From PubChem BioAssay
HepG2 viability = HepG2 cytotoxicity, counter-screen for TGF-b inhibitors | HepG2 CAGA-GFP viability, ATP luminescence, 18 h | Potency, µM (titrated, usually from 46.1 µM), usual class: cytotoxic | 410,000 tested, 0.76% active
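CellTiter-Glo luminescence gave cytotoxicity after 18 hours at 37 degrees C. The cells were HepG2 CAGA-GFP in 1% FBS DMEM, stimulated with 500 pg/mL TGF-beta after compound addition. %Activity was normalised to no-cell wells (complete cell-killing) and DMSO (no toxicity), and curves were fitted and classified.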
DT40 TDP1 CPT = DT40-hTDP1 cell growth loss with CPT. Potency, µM (titrated, usually from 46.2 µM), hits mostly inhibitors. 420,000 tested, 12% active. chicken DT40 Tdp1-/-;hTDP1 cells + 20 nM CPT, ATP luminescence, 48 h; note: nearly all actives have a fitted effect of over 55% in size
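Chicken DT40 Tdp1-/- cells stably complemented with human TDP1 were seeded at 400 cells/well in medium containing 20 nM camptothecin, exposed to pin-transferred compounds, and grown at 37 °C for at least 48 hr. Viability was read as ATP luminescence.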
TDP1 block = blocks human tyrosyl-DNA phosphodiesterase 1 | recombinant TDP1, AlphaScreen DNA substrate cleavage | Q9NUW8 | Potency, µM (highest dose often 130 µM), hits mostly inhibitors | 350,000 tested, 0.28% active; note: nearly all actives have a fitted effect of over 40% in size
Target sequence (Q9NUW8 whole entry, looked up): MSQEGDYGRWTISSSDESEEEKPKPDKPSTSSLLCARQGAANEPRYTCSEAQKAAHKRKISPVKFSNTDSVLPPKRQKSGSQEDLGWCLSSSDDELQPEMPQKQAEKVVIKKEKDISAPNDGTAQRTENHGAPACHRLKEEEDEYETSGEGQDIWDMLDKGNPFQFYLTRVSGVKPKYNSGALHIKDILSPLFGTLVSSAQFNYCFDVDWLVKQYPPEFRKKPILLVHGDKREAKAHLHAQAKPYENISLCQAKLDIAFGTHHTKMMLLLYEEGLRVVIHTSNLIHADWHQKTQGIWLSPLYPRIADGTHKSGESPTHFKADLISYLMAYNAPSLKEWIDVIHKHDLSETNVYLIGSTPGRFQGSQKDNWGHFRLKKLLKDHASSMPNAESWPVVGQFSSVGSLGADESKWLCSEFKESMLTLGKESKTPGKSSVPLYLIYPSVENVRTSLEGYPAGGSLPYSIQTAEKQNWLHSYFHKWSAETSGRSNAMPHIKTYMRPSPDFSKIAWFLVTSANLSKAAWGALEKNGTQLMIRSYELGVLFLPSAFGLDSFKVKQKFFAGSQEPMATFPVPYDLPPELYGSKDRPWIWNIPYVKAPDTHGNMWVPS
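E. coli-derived human Tdp1, 1 nM final. Cpd preinc 15 min RT; substrate 15 nM final, 5 min RT; AS bead mix 10 ug/ml final, 10 min RT. Signal loss = tyrosine-FITC cleavage. No-enzyme wells = max signal.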
DT40 TDP1 no CPT = qHTS for Inhibitors of human tyrosyl-DNA phosphodiesterase 1 (TDP1): qHTS in cells in absence of CPT; DT40 Tdp1-/- hTDP1 cells, no CPT, ATP luminescence, 48 h; Potency, µM (doses to about 46.2 µM), hits mostly inhibitors; 420,000 tested, 15% active; AID 686978, 2013; note: nearly all actives have a fitted effect of over 55% in size
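Readout: luminescence from CellTiter-Glo after 30 min in the dark at RT. Cells: DT40 Tdp1-/- with stable hTDP1, 400/well. Exposure: compounds alone, ≥48 hr, 37 °C.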
TGFb inhibitor = TGF-b pathway inhibition; Potency, µM (titrated, usually from 46.1 µM), hits mostly inhibitors; HepG2 CAGA-GFP TGF-b/SMAD3 reporter, GFP fluorescence, 18 h; TGF-beta stimulated, 500 pg/mL final; 410,000 tested, 1.2% active; note: nearly all actives have a fitted effect of over 65% in size
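Read-out: total well GFP (ex488/em500-530) summed from mean per-cell fluorescence. Cells: HEPG2 CAGA-GFP, 1% FBS DMEM, 18 h at 37 degrees C with 500 pg/mL final TGF-beta. Unstimulated wells served as the full-inhibition control; stimulated DMSO wells = 0%.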
IL-1B inflam inh = blocks inflammasome-driven IL-1 beta release. activity change, % at 57.5 µM. THP-1 LPS/ATP IL-1B secretion, AlphaLISA, 16 h; stronger effect = lower value. 360,000 tested, 4.7% active. AID 743279; in the data active = activity change below about -50%; inconclusive = mostly about -30% to -49%
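THP-1 cells pretreated 1 hr with compounds (up to 57.5 uM final), then stimulated with LPS (250 ng/mL final) plus ATP (1.25 mM final); secreted IL-1B measured by AlphaLISA after 16 hr, decreased signal indicating inhibition.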
A number is an active result; ! = not confirmed by another sample; [ ] = dose if it differs, or a comment. An excerpt weighted towards active compounds, which were near 18% of everything screened. Unless noted, calls come from the whole dose curve; as a rule, active = well fitted curve in the direction sought with a large enough effect; inconclusive = small, poorly fitted or top-dose-only effect, or another doubt; inactive = no such curve, though single readings can be large; an effect the other way counts as inactive or inconclusive.

How did COc1ccc2cc(C#N)c(N3CCOCC3)nc2c1 do in these assays?
HepG2 viability: inactive; DT40 TDP1 CPT: inconclusive; TDP1 block: inactive; DT40 TDP1 no CPT: inconclusive; TGFb inhibitor: inactive; IL-1B inflam inh: inactive

How did COc1ccc(CNC(=O)Nc2cccs2)cc1OC do in these assays?
HepG2 viability: inactive; DT40 TDP1 CPT: inactive; TDP1 block: inactive; DT40 TDP1 no CPT: inactive; TGFb inhibitor: inactive; IL-1B inflam inh: inactive

Results for CCN(CC)C(=O)CC(c1ccc(OC)cc1)c1c(OC)cc(OC)c2ccc(=O)oc12 (configuration not stated) ?
HepG2 viability: inactive; DT40 TDP1 CPT: 23µM; TDP1 block: inactive; DT40 TDP1 no CPT: inconclusive; TGFb inhibitor: inactive; IL-1B inflam inh: inactive

Results for COc1ccccc1-c1sc2ccccc2c1-c1cnc(N2CCOCC2)nc1 ?
DT40 TDP1 CPT: inactive; DT40 TDP1 no CPT: inconclusive; IL-1B inflam inh: inactive

How did C(=C\c1ccnc2ccccc12)/c1ccc(N(Cc2ccccc2)Cc2ccccc2)cc1 do in these assays?
HepG2 viability: inactive; DT40 TDP1 CPT: 13µM; DT40 TDP1 no CPT: 13µM; TGFb inhibitor: inactive

Results for COc1ccc(C(=O)NCC(c2cccs2)S(=O)(=O)c2ccc(C)cc2)cc1 (configuration not stated) ?
HepG2 viability: inactive; DT40 TDP1 CPT: 23µM; TDP1 block: inactive; DT40 TDP1 no CPT: 15µM; TGFb inhibitor: inactive

What do the screens show for `CN(N=O)c1ccc(/C=C/c2ccnc3ccccc23)cc1`?
HepG2 viability: inactive; DT40 TDP1 CPT: 7.9µM; DT40 TDP1 no CPT: 5.6µM; TGFb inhibitor: inactive

Results for COc1cc(C(=O)NC(=S)N(C)Cc2ccccc2)cc(OC)c1OC ?
HepG2 viability: inactive; DT40 TDP1 CPT: 21µM; TDP1 block: inactive; DT40 TDP1 no CPT: 8.2µM; TGFb inhibitor: inactive; IL-1B inflam inh: inactive

How did O=C(O)CSCC(=O)N(c1ccccc1)c1ccccc1 do in these assays?
HepG2 viability: inactive; DT40 TDP1 CPT: inactive; TDP1 block: inactive; DT40 TDP1 no CPT: inactive; TGFb inhibitor: inactive; IL-1B inflam inh: inactive

How did CN1C(=O)C(C)(C)c2cc(S(=O)(=O)NCc3ccc(C(=O)Nc4ccc(Cl)cc4)cc3)ccc21 do in these assays?
HepG2 viability: inactive; DT40 TDP1 CPT: 18µM; TDP1 block: inactive; DT40 TDP1 no CPT: 13µM; TGFb inhibitor: 4µM

How did O=C1c2ccccc2C(=O)N1c1ccccc1 do in these assays?
HepG2 viability: inactive; DT40 TDP1 CPT: inactive; DT40 TDP1 no CPT: inactive; TGFb inhibitor: inactive; IL-1B inflam inh: inactive

What do the screens show for `Cc1ccc(F)cc1C(=O)N1CCCC(c2cc(C(=O)Nc3ccccc3Cl)no2)C1` (configuration not stated)?
HepG2 viability: inactive; DT40 TDP1 CPT: inconclusive; DT40 TDP1 no CPT: 21µM; TGFb inhibitor: inactive; IL-1B inflam inh: inactive

What do the screens show for `CC(C)Cn1nc(C(=O)Nc2nnc(C3CC3)s2)c2ccccc2c1=O`?
HepG2 viability: inactive; DT40 TDP1 CPT: inconclusive; TDP1 block: inactive; DT40 TDP1 no CPT: inconclusive; TGFb inhibitor: inactive; IL-1B inflam inh: inactive

Results for CC(N)=Nc1ccc([N+](=O)[O-])cc1 ?
HepG2 viability: inactive; DT40 TDP1 CPT: inactive; TDP1 block: inactive; DT40 TDP1 no CPT: inactive; TGFb inhibitor: inactive; IL-1B inflam inh: inactive

How did COc1ccc(OC)c(NS(=O)(=O)c2ccc(Br)s2)c1 do in these assays?
HepG2 viability: inactive; DT40 TDP1 CPT: 16.4µM; TDP1 block: inactive; DT40 TDP1 no CPT: 18.4µM; TGFb inhibitor: inactive

Results for CC(C)CSc1oc(-c2ccco2)nc1S(=O)(=O)c1ccccc1 ?
HepG2 viability: inactive; DT40 TDP1 CPT: inconclusive; DT40 TDP1 no CPT: 26µM; TGFb inhibitor: inactive; IL-1B inflam inh: inconclusive

How did Fc1ccc(SCCc2ccncc2)cc1 do in these assays?
HepG2 viability: inactive; DT40 TDP1 CPT: inconclusive; TDP1 block: inactive; DT40 TDP1 no CPT: 18.4µM!; TGFb inhibitor: inactive; IL-1B inflam inh: inactive

How did COc1ccc(-c2nc3ccccc3c(=O)n2Cc2ccco2)cc1COc1ccc(NC(C)=O)cc1 do in these assays?
TDP1 block: inactive

How did Cc1c(C2(O)CCCCC2)[nH]c2cc(C(F)(F)F)ccc12 do in these assays?
HepG2 viability: inactive; DT40 TDP1 CPT: 21µM; TDP1 block: inactive; DT40 TDP1 no CPT: 16µM; TGFb inhibitor: inconclusive; IL-1B inflam inh: -65

Results for Cc1ccc(-c2ccc(CN3C(C(C)C)C(=O)N(Cc4cn(Cc5ccco5)nn4)CCS3(=O)=O)cc2)cc1 (configuration not stated) ?
HepG2 viability: inactive; DT40 TDP1 CPT: 18µM; DT40 TDP1 no CPT: 18µM; TGFb inhibitor: inconclusive; IL-1B inflam inh: inactive

What do the screens show for `O=C(O)c1ccc2c(c1)C(=O)N([C@H](Cc1c[nH]c3ccccc13)C(=O)O)C2=O`?
TDP1 block: inactive

How did CCCCNC(=O)c1ccc2c(c1)C(=O)N(Cc1ccncc1)C2=O do in these assays?
HepG2 viability: inactive; DT40 TDP1 CPT: inactive; TDP1 block: inactive; DT40 TDP1 no CPT: inactive; TGFb inhibitor: inactive; IL-1B inflam inh: inactive

Results for O=C(c1cc2ccccc2o1)N1CCN(c2ccccn2)CC1 ?
HepG2 viability: inactive; DT40 TDP1 CPT: inactive; TDP1 block: inactive; DT40 TDP1 no CPT: inactive; TGFb inhibitor: inactive; IL-1B inflam inh: inactive

How did Cc1[nH]c2ccc(C(=O)OCC(=O)Nc3cccc(S(N)(=O)=O)c3)cc2c1C do in these assays?
HepG2 viability: inactive; DT40 TDP1 CPT: inconclusive; TDP1 block: inactive; DT40 TDP1 no CPT: inconclusive; TGFb inhibitor: inactive; IL-1B inflam inh: inactive

Results for COc1cc(CNCCCN2CCOCC2)cc(Br)c1OCC(=O)N1CCCCC1 ?
HepG2 viability: inactive; DT40 TDP1 CPT: inconclusive; TDP1 block: inactive; DT40 TDP1 no CPT: inactive; TGFb inhibitor: inactive; IL-1B inflam inh: inactive
